Assay [1] deals with Thyrotropin-releasing hormone receptor (Homo sapiens) (UniProt P34981). Put plainly: qHTS assay to identify small molecule agonists of the thyrotropin-releasing hormone receptor (TRHR) signaling pathway (AID 1346891; calls by dose curve;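 note: HEK293 cells expressing TRHR with calcium dye readout; series mostly up to about 58 µM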). The method, boiled down: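 HEK293/TRHR cells, 1500 per well, 18 h 37 °C; Ca dye 2 h 37 °C; pin-tool compound addition (agonist mode); kinetic fluorescence 3 min, 1 s reads; 15 concentrations, triplicate.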

The nature of assay [2]: Human pregnane X receptor (PXR) small molecule agonists, qHTS cell viability counter screen (AID 1346977). Note: nearly all actives have a fitted effect of over 50% in size. The method, boiled down: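 Fluorescence read-out (CellTiter-Fluor) of viability in PXR-Luc HepG2 cells, multiplexed with the luciferase agonist read. Compounds in DMSO added after 5hr plating; 24hr total exposure at 37C, 5% CO2.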
For orientation: qHTS replaces the single test concentration by a dilution series.

A short description of assay [3]: Caspase-3/7 induction in HepG2 cells by small molecules, qHTS assay (AID 1346978). Note: nearly all actives have a fitted effect of over 15% in size. The method, boiled down:
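Wild-type HepG2 cells, 2,000/well, settled 5 hr at 37 C and 5% CO2, then compound-treated for 17 hr; caspase-3/7 activity read by luminescent Caspase-Glo 3/7 after 30 min at room temperature.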

Assay [4] is described as follows: Caspase-3/7 induction in CHO-K1 cells by small molecules, qHTS cell viability counter screen (AID 1346979). Note: nearly all actives have a fitted effect of over 35% in size. The gist of the method:
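CHO-K1 wt, 1,500 cells/well; 5hr pre-incubation 37C/5% CO2; compound pin transfer (DMSO); 16hr exposure; CellTiter-Fluor added, 1hr, fluorescence read.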

Assay [5] is described as follows: Caspase-3/7 induction in CHO-K1 cells by small molecules, qHTS assay (AID 1346980). Note: nearly all actives have a fitted effect of over 15% in size. The method, boiled down: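 Wild-type CHO-K1 cells exposed to compounds for 17hr at 37 C, 5% CO2. Caspase-3/7 activity then measured by Caspase-Glo 3/7 luminescence after 30min at room temperature.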
Assay [6] can be described thus: Caspase-3/7 induction in HepG2 cells by small molecules, qHTS cell viability counter screen (AID 1346981). Note: series mostly up to about 92 µM; nearly all actives have a fitted effect of over 30% in size. The gist of the method: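 Steps: seed 2,000 HepG2 cells per well; incubate 5 hr at 37 C; pin-add compounds in DMSO; incubate 16 hr; add CellTiter-Fluor; after 1 hr at 37 C and 5% CO2, read fluorescence.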
In assay [7] the target is Nuclear receptor subfamily 1 group I member 2 (Homo sapiens) (UniProt O75469). The assay can be described thus: Human pregnane X receptor (PXR) small molecule agonists, qHTS assay (AID 1346982). Note: nearly all actives have a fitted effect of over 35% in size. Note: potency is the fitted concentration of half-maximal effect. The gist of the method:
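Agonist mode qHTS: PXR-Luc HepG2 cells plated 5 hr before DMSO-dissolved compounds were pinned in, cultured 24 hr at 37 C, 5% CO2; ONE-Glo luminescence readout.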

The target in assay [8] is Voltage-gated inwardly rectifying potassium channel KCNH2 (Homo sapiens) (UniProt Q12809). The assay can be described thus: Human Ether-a-go-go-Related Gene (hERG) channel small molecule antagonists: fluorescence cell-based qHTS assay (AID 1671200).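 Note: hERG-expressing U2OS cells given a thallium stimulus after FluxOR II dye loading; series mostly up to about 77 µM; nearly all actives have a fitted effect of over 50% in size.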 The gist of the method:
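Read-out: thallium influx as a surrogate for potassium, tracked as fluorescence (480 nm ex/540 nm em) every second for 2 min after Stimulus Buffer addition in dye-loaded hERG-U2OS cells.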

Assay [9] deals with Cytochrome P450 2D6 (Homo sapiens) (UniProt P10635). Put plainly: Cytochrome P450 Family 2 Subfamily D Member 6 (CYP2D6) small molecule antagonists: luciferase reporter qHTS assay (AID 1671196). Note: nearly all actives have a fitted effect of over 50% in size. Note: potency is the fitted concentration of half-maximal effect. The method, boiled down: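 P450-Glo format: CYP2D6 converts a proluciferin substrate to luciferin in an NADPH-driven reaction lasting 1 h at room temperature. Light output, proportional to CYP2D6 activity, reflects interference by test chemicals.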
For orientation: Reporter assays use an easily measured gene product as a stand-in for the process of interest.

For assay [10], the target named is Cytochrome P450 2C19 (Homo sapiens) (UniProt P33261). Put plainly: Cytochrome P450 Family 2 Subfamily C Member 19 (CYP2C19) small molecule antagonists: luciferase reporter qHTS assay (AID 1671197). Note: nearly all actives have a fitted effect of over 65% in size. Note: potency is the fitted concentration of half-maximal effect. The gist of the method:
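Inhibition of CYP2C19 was scored from loss of luminescence in a P450-Glo proluciferin substrate assay, NADPH-started and run 1 h at 37C, with ketoconazole as positive control.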

Assay [11] addresses Cytochrome P450 2C9 (Homo sapiens) (UniProt P11712). The assay can be described thus: Cytochrome P450 Family 2 Subfamily C Member 9 (CYP2C9) small molecule antagonists: luciferase reporter qHTS assay (AID 1671198). Note: nearly all actives have a fitted effect of over 50% in size. Note: potency is the fitted concentration of half-maximal effect. The gist of the method:
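P450-Glo proluciferin substrate with CYP2C9 enzyme; 10 min RT preincubation, then NADPH regeneration 1 h at 37C; luciferin detection reagent 20 min RT, luminescence in relative luminescence units.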

Assay [12] concerns the target Cytochrome P450 3A4 (Homo sapiens) (UniProt P08684). Put plainly: Cytochrome P450 Family 3 Subfamily A Member 4 (CYP3A4) small molecule antagonists: luciferase reporter qHTS assay (AID 1671201). The gist of the method: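 Luminescent readout (RLU) proportional to CYP3A4 activity, from luciferin generated off a proluciferin substrate. Enzyme–substrate mix plus compound 10 min at room temp, NADPH regeneration 1 h, detection reagent 20 min.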

Assay [13] addresses Cytochrome P450 1A2 (Homo sapiens) (UniProt P05177). The assay can be described thus: Cytochrome P450 Family 1 Subfamily A Member 2 (CYP1A2) small molecule antagonists: luciferase reporter qHTS assay (AID 1671199). Note: nearly all actives have a fitted effect of over 50% in size. Note: potency is the fitted concentration of half-maximal effect. The gist of the method:
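Inhibition of CYP1A2 conversion of proluciferin to luciferin, detected by luminescence. Reaction run 1 h at room temperature with NADPH regeneration after brief compound preincubation.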

The target of assay [14] is Nuclear receptor subfamily 1 group I member 2 (Rattus norvegicus) (UniProt Q9R1A7). Put plainly: Rat pregnane X receptor (rPXR) activation by small molecules, qHTS assay (AID 1346983). Note: nearly all actives have a fitted effect of over 20% in size. The settings on record: rPXR luciferase reporter cells, One-Glo luminescence, 24 h; max activation: stronger effect = higher value. The method, boiled down: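 Cell-based rPXR activation assay: rPXR cells, 2,000 per well, rested 5hr at 37 C, then exposed to compounds in DMSO for 24 hr at 37 C. Luciferase activity read by One-Glo luminescence after 30 min at room temperature.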

Assay [15] concerns the target Nuclear receptor subfamily 1 group I member 2 (Homo sapiens) (UniProt O75469). The assay can be described thus: Human pregnane X receptor (PXR) activation by small molecules, qHTS assay (AID 1346985). Note: nearly all actives have a fitted effect of over 40% in size. The gist of the method:
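DPX-2 cells (HepG2 co-transfected with a PXR response element and a CYP3A4-promoter luciferase construct) were seeded at 2,000 per well, rested 5 hr at 37C, then exposed to DMSO-dissolved compounds for 24 hr. Activation was read as luciferase luminescence.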

Unmarked numbers belong to inactive results. Records with an inconclusive call do not appear. Calls of active or inactive are those of the source. Unless noted, calls come from the whole dose curve; as a rule, active = well fitted curve in the direction sought with a large enough effect in the repeat runs; inconclusive = weak or mixed curves; inactive = no such curve, though single readings can be large; an effect the other way counts as inactive or inconclusive.
% is set by controls: 0 for no effect and ±100 for the full control effect.

Sequence of Voltage-gated inwardly rectifying potassium channel KCNH2 (Homo sapiens) (Q12809 whole entry, looked up): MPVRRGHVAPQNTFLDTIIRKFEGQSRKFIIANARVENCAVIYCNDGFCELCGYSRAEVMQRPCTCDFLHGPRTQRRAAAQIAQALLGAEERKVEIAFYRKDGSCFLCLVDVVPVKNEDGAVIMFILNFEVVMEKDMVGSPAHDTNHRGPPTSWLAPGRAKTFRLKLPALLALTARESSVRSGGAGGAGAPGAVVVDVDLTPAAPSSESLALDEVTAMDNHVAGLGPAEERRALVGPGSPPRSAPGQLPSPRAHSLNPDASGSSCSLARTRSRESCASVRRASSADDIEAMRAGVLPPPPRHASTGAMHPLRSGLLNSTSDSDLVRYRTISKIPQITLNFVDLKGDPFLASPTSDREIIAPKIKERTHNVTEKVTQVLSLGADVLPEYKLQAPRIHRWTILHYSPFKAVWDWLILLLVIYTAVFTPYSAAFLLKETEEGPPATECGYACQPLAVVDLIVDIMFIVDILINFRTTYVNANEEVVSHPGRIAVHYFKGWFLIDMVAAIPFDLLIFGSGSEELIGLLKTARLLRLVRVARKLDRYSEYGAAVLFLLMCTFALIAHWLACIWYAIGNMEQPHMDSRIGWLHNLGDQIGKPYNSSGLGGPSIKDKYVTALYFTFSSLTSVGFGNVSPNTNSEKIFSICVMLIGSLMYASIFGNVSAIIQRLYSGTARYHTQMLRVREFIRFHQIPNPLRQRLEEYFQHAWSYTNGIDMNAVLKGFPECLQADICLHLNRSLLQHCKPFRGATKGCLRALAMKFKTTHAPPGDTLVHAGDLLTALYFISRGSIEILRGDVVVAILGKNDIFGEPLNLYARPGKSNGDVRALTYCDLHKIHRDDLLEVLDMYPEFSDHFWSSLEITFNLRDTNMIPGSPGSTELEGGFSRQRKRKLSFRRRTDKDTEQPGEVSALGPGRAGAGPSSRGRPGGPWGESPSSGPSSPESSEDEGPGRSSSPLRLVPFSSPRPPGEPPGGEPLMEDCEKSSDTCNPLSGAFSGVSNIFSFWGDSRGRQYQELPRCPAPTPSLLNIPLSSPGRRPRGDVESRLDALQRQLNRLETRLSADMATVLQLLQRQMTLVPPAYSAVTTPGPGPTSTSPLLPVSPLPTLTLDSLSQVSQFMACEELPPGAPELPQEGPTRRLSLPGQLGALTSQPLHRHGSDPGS
Sequence of Nuclear receptor subfamily 1 group I member 2 (Homo sapiens) (O75469 whole entry, looked up): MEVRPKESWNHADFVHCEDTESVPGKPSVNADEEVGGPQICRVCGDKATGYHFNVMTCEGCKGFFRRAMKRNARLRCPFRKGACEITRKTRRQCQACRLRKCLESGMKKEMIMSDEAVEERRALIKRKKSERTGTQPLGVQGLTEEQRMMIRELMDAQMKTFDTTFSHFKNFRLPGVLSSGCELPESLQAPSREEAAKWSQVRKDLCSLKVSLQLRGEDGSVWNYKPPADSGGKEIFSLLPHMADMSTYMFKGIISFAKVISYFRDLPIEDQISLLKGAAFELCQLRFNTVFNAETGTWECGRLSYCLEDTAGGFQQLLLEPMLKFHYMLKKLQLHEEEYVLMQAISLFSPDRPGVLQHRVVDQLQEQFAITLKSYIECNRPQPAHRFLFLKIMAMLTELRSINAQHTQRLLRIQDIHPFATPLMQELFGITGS
Sequence of Cytochrome P450 2C19 (Homo sapiens) (P33261 whole entry, looked up): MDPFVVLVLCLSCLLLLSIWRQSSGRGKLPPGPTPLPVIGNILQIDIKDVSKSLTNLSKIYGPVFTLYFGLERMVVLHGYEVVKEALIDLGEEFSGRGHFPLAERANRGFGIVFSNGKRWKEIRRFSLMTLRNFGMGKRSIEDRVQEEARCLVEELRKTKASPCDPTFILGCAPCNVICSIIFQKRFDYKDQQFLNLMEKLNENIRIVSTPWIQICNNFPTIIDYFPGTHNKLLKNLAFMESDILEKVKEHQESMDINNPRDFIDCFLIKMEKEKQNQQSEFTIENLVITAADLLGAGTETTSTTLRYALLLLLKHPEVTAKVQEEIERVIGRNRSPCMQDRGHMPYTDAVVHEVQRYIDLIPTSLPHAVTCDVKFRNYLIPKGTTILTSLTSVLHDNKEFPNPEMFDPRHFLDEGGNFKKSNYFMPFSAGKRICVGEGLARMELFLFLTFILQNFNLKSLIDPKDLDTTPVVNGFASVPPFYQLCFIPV
Sequence of Cytochrome P450 2D6 (Homo sapiens) (P10635 whole entry, looked up): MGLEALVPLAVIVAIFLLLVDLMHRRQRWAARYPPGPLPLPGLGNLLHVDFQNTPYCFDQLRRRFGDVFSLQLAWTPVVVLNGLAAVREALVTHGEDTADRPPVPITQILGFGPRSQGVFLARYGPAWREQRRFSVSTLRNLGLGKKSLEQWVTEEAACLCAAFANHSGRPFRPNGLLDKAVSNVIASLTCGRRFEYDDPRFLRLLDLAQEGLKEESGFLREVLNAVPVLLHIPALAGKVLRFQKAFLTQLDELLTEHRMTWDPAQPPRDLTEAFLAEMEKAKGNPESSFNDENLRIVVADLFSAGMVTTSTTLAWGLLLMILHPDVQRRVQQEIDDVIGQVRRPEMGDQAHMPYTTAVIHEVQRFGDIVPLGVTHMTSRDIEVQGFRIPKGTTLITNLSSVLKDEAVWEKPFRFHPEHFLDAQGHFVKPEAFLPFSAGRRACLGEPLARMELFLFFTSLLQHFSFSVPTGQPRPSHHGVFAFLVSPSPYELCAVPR
Sequence of Cytochrome P450 3A4 (Homo sapiens) (P08684 whole entry, looked up): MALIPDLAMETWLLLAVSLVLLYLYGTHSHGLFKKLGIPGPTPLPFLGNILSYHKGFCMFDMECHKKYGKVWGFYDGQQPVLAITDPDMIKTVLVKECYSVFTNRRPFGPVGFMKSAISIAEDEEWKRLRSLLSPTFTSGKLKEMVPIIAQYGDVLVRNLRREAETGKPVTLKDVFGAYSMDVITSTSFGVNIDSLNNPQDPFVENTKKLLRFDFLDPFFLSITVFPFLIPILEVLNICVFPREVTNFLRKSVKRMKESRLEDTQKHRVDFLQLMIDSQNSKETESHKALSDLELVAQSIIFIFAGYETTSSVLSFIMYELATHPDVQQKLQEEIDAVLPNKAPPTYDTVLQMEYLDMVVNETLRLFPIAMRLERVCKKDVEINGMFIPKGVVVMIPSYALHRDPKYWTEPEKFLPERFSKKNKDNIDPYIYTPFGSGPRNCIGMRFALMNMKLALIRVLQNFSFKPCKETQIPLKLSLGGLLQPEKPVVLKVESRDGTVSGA
Sequence of Thyrotropin-releasing hormone receptor (Homo sapiens) (P34981 whole entry, looked up): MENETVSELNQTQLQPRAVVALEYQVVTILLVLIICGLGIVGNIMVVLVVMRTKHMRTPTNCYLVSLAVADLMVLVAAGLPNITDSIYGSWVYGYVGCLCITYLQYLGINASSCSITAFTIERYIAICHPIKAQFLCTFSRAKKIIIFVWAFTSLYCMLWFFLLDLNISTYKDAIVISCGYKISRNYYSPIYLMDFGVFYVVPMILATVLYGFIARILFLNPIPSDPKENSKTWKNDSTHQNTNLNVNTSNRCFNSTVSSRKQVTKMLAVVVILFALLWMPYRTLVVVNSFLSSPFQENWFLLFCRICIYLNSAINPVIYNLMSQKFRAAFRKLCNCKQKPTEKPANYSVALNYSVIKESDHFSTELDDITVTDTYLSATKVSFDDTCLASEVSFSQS
Sequence of Cytochrome P450 1A2 (Homo sapiens) (P05177 whole entry, looked up): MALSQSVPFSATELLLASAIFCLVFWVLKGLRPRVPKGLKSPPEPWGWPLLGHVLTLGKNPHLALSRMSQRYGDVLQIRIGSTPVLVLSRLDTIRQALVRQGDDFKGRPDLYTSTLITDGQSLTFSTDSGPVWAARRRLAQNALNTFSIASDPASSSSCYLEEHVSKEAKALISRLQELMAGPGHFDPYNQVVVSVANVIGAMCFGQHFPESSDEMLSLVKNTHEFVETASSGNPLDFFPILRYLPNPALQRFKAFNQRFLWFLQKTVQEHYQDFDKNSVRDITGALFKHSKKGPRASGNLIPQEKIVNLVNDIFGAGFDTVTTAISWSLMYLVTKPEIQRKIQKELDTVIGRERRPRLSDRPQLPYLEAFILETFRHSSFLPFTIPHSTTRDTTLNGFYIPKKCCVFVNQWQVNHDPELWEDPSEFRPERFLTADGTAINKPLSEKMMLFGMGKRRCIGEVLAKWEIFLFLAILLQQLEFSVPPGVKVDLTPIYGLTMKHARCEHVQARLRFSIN
Sequence of Cytochrome P450 2C9 (Homo sapiens) (P11712 whole entry, looked up): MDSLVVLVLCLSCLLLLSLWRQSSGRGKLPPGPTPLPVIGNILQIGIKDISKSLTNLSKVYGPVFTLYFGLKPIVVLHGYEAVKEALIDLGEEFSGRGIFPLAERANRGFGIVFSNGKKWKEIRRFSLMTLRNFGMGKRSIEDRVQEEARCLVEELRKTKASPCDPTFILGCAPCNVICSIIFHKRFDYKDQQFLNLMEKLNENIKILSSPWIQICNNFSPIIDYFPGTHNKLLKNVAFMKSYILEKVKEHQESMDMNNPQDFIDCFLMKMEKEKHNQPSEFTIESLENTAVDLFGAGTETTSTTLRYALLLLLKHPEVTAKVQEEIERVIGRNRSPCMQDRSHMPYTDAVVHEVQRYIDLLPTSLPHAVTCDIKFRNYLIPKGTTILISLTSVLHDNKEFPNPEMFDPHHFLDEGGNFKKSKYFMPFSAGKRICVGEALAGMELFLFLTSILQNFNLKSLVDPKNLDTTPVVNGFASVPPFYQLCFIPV
Sequence of Nuclear receptor subfamily 1 group I member 2 (Rattus norvegicus) (Q9R1A7 whole entry, looked up): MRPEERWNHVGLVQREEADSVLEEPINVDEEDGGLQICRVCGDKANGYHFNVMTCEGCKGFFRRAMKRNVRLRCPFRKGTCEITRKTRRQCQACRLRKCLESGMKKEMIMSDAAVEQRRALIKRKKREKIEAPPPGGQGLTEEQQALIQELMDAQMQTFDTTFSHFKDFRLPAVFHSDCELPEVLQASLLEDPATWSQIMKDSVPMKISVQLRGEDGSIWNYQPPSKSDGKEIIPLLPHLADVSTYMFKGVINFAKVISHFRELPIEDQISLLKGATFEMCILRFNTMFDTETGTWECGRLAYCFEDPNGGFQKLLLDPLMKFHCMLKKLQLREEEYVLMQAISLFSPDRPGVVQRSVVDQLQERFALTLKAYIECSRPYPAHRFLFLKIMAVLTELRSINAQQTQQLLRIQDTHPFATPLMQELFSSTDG

As for `CCCCOCCOC(=O)c1cccnc1`, the compound was called inactive in assay [1] and in [5]. The Potency entry in assay [2], in assay [3], in assay [4], in [6], in assay [7] and in assay [8] was “inactive” in each case.

As for `CCCCCCOC(=O)CCCCC`, the call in assay [1] and in [5] was inactive. For the same compound, the Potency entry in assay [2], in assay [3], in assay [4], in assay [6], in [7] and in [9] was “inactive” in each case. Besides, the Potency entry in assay [10], in [11], in assay [8] and in assay [12] was “inactive” throughout.

As to `COc1cc(NS(=O)(=O)c2ccc(N)cc2)nc(C)n1`, the compound was called inactive in [1] and in assay [5]. Besides, the Potency result in assay [2], in assay [3], in assay [4], in assay [6], in [7] and in assay [9] was “inactive” each time. The Potency entry in [10], in assay [11], in assay [13] and in [8] was “inactive” each time.

Consider `CCNc1nc(N)nc(Cl)n1`, for which the call in assay [1] and in assay [5] was inactive. Moreover, the Potency result in assay [2], in [3], in assay [4], in assay [6], in assay [7] and in [11] was “inactive” throughout. Further, the Potency result in assay [8] and in assay [12] was “inactive” each time. For the same compound, in assay [13], the Potency is 31.7 µM (active).

On to `CC(C)(C)S`, for which the outcome in assay [1] and in assay [5] was inactive. Further, the Potency entry in [2], in [3], in assay [4], in assay [6], in assay [7] and in assay [8] was “inactive” throughout. The figures for the Potency in assay [9] and in assay [10] were 7.34 µM (active) and 41.3 µM (active), respectively.

Take `CCCCC(CC)COS(=O)(=O)O` (configuration not stated): the call in [1] and in [5] was inactive. Besides, the Potency result in assay [2], in assay [3], in [4], in assay [6], in assay [7] and in assay [15] was “inactive” throughout. Moreover, the Potency result in [10], in [13], in assay [8] and in assay [12] was “inactive” in each case. Further, the max activation in [14] is -1.14%.

In the case of `O=C(O)c1cccc(C[C@@H]2COc3ccc(OCc4nc5cc(F)ccc5s4)cc3[C@@H]2O)c1`, the call in assay [1] and in assay [5] was inactive. For the same compound, the Potency entry in [2], in assay [3], in assay [4], in assay [6], in assay [7] and in assay [9] was “inactive” in each case. Further, the Potency entry in assay [10], in assay [8] and in assay [12] was “inactive” each time. The Potency in assay [11] was 40 µM (active); in [13], 31.8 µM (active).

On to `Oc1cccc2[nH]ccc12`, for which the outcome in [1] and in assay [5] was inactive. Moreover, the Potency result in assay [2], in [3], in assay [4], in assay [6], in [7] and in assay [10] was “inactive” throughout. Moreover, the Potency entry in assay [13], in assay [8] and in [12] was “inactive” each time. Also, the Potency in assay [9] and in assay [11] was 15.5 µM (active) throughout.

As for `FC(F)(F)C(F)(F)C(F)(F)C(F)(F)CCI`, the call in assay [1] and in [5] was inactive. For the same compound, the Potency entry in assay [2], in assay [3], in [4], in assay [6], in [7] and in [9] was “inactive” throughout. Also, the Potency entry in [10], in assay [11], in assay [13], in assay [8] and in [12] was “inactive” each time.

As for `CC(C)(C)C(O)/C=C/c1ccc2c(c1)OCO2` (configuration not stated), the result in assay [1] and in assay [5] was inactive. For the same compound, the Potency entry in [2], in assay [3], in assay [4], in assay [6] and in [8] was “inactive” each time. The Potency in [7] was 29.8 µM (active); in assay [9] it was 27.5 µM (active); in assay [10], 3.89 µM (active); in assay [11], 3.89 µM (active); in [13], 5.75 µM (active).

The record behind these values is PubChem BioAssay (Tox21).
